For 14 compounds, growth results are on record in PubChem BioAssay (NCI).

Test in all cases: NCI-60 one-dose screen, 48 h (100 = growth as untreated, 0 = no growth, -100 = all killed)
Settings in all cases: 10 µM unless noted

Test [1] has as its system SK-MEL-2 melanoma.
Test [2] has as its system EKVX NSCLC.
The subject of test [3] is SN12C renal.
The test system of test [4] is UO-31 renal.
The subject of test [5] is TK-10 renal.
Test [6] concerns ACHN renal.
In test [7] the test system is CAKI-1 renal.
The subject of test [8] is A498 renal.
Test [9] deals with MOLT-4 leukemia.

Compounds without any hit were thinned out: in the full panel of roughly 83,000, 20% have a hit.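 Assay: single dose, 48 h. Readout: percent growth (0 = no net growth; negative = cell death). Active: <10.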 A number with no mark means an inactive call. The source made the active and inactive calls.

Consider `CN1CCN(c2ccc3nc(-c4[nH]ncc4Nc4ncnc5[nH]ccc45)[nH]c3c2)CC1`, for which the growth was -27.8% (active) in test [1]; 2.05% (active) in test [2]; 2.59% (active) in test [3]; -9.13% (active) in test [4]; -9.08% (active) in [5]; 0.294% (active) in test [6]. Also, the growth is 1.7% (active) in test [7], -45.7% (active) in test [8] and -13.6% (active) in test [9].
As to `Cn1cc(-c2csc(-c3c[nH]c4ccc(F)cc34)n2)c2cccnc21`, the growth is 41.2% in test [1]; 60.4% in [2]; 64.5% in [3]; 77.1% in test [4]; 69.7% in [5]; 48.8% in test [6]. The growth is 36.9% in test [7], 27% in test [8] and 46.7% in test [9].
Consider `CC(C)(C)n1cc(-c2ccnc(NCCCNS(=O)(=O)c3ccc(Cl)cc3)c2)c(-c2cccc(F)c2)n1`, for which the growth in test [1] is 88.4%; in test [2], 56.2%; in test [3] it was 73.9%; in test [4], 66.5%; in [5], 111%; in test [6], 80.8%. Moreover, the growth is 77.9% in [7], 108% in test [8] and 55.1% in test [9].
On to `COc1cc2ncnc(Nc3ccc(Oc4ccnc(C)c4)c(C)c3)c2cc1NC(=O)CC1CCSS1` (stereo unspecified), for which the growth in test [1] is -57.7% (active); in test [2], -1.66% (active); in test [3] it was 21.3%; in test [4] it was -23.7% (active); in test [5] it was -68.6% (active); in [6], 10.5%. Besides, the results for the growth in test [7], in test [8] and in test [9] were 3.34% (active), 66.8% and -56.8% (active), respectively.
With `N=C(N)c1ccc(S(N)(=O)=O)cc1`, the growth in test [1] is 99.9%; in test [2] it was 96.2%; in [3] it was 94.5%; in test [4] it was 72.6%; in test [5] it was 96.6%; in test [6] it was 108%. Moreover, the growth is 92.5% in test [7], 92% in test [8] and 102% in test [9].
As to `C=C(C)[C@@H]1CC[C@]2(c3nnc(-c4ccncc4)o3)CC[C@]3(C)[C@H](CC[C@@H]4[C@@]5(C)CCC(=O)NC(C)(C)[C@@H]5CC[C@]43C)[C@@H]12`, the growth was 111% in [1]; 95.1% in test [2]; 91.8% in [3]; 76.6% in [4]; 143% in test [5]; 98.7% in test [6]. Moreover, the growth in test [7] was 51.1%; in test [8] it was 99.3%; in [9], 85.6%.
Take `COc1cc2nc(Cl)nc(Nc3cccc(C(=O)/C=C/c4ccc(Cl)cc4)c3)c2cc1OC`: the growth in test [1] is 96.4%; in test [2], 71.7%; in test [3] it was 70.5%; in test [4] it was 57.1%; in test [5], 149%; in [6], 56%. Moreover, the growth in test [7] was 51.9%; in [8], 77.3%; in test [9], 33.5%.
Take `O=C(O)c1cccc2c1Cc1cc([N+](=O)[O-])ccc1-2`: the growth was 102% in [1]; 61.9% in test [2]; 103% in test [3]; 103% in test [4]; 123% in test [5]; 102% in test [6]. For the same compound, the growth in test [7] was 89.5%; in test [8] it was 93.1%; in [9], 94%.
On to `CCN1CCN(C(=O)[C@]23CC[C@@H](C)[C@H](C)[C@H]2C2=CC[C@@H]4[C@@]5(C)C/C(=C/c6cccc(OC)c6OC)C(=O)C(C)(C)[C@@H]5CC[C@@]4(C)[C@]2(C)CC3)CC1`, for which the growth is 84.6% in [1]; 27.7% in test [2]; 43.2% in [3]; 30.3% in test [4]; 95.9% in [5]; 41.9% in [6]. For the same compound, the results for the growth in [7], in test [8] and in test [9] were 31.4%, 77.7% and 10.1%, respectively.
As for `COc1cc2c(cc1-c1c(C)noc1C)ncc1nc(C3CCCCC3)n([C@@H](C)COC(F)F)c12`, the growth in test [1] was 64.4%; in test [2], 39.2%; in [3], 55.3%; in [4] it was 23.6%; in test [5] it was 28.9%; in [6], 37.8%. The growth in [7] was 26.7%; in test [8] it was 1.93% (active); in [9], 39.5%.
Turning to `CN(C)c1ccc(N)c2ccccc12`, the growth in test [1] was 89.6%; in [2], 49.2%; in test [3], -62.2% (active); in [4], 52.7%; in [5], 128%; in test [6], 67.2%. Moreover, the results for the growth in test [7], in test [8] and in test [9] were 69.4%, 183% and 40.7%, respectively.
On to `N=C(N)c1ccc(-c2ccc(-c3cc(F)cc(F)c3)o2)nc1`, for which the growth in test [1] was 106%; in test [2] it was 90.4%; in test [3], 86.9%; in test [4] it was 69.8%; in test [5] it was 124%; in test [6] it was 90%. Moreover, the growth in test [7] was 78.5%; in [8] it was 90.3%; in test [9], 73.8%.
Turning to `Clc1cc(Cl)cc(Nc2ccc3c(OCCCN4CCOCC4)cccc3n2)c1`, the growth in test [1] is 87.8%; in test [2], 62.2%; in [3] it was 76.1%; in test [4], 28.6%; in [5], 80.5%; in test [6], 49.9%. Also, the values for the growth in test [7], in test [8] and in [9] were 56.6%, 59.8% and 22.5%, respectively.
Take `Oc1cccc2oc(=S)[nH]c12`: the growth in test [1] is 109%; in test [2], 111%; in [3], 98.6%; in test [4], 72.9%; in [5], 106%; in test [6] it was 99.7%. Moreover, the growth in test [7] is 120%; in test [8], 94.8%; in [9] it was 99.5%.
